# Compound activity deposited in PubChem BioAssay by National Center for Advancing Translational Sciences (NCATS).
# Compounds with a hit are over-represented: about 18% of the library has one in this group of screens.
# TDP1 block – blocks human tyrosyl-DNA phosphodiesterase 1; AID 485290; recombinant TDP1, AlphaScreen DNA substrate cleavage; 0.28% of 350,000 active; Potency, µM (doses to about 130 µM), most hits filed as inhibitors; Q9NUW8; note: nearly all actives have a fitted effect of over 40% in size
#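 Tdp1 1 nM final; 15 min RT w/ cpd; substrate 15 nM, 5 min; beads 10 ug/ml, 10 min; AlphaScreen read. Neg ctrl: no enzyme.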
# GCN5L2 inh – GCN5L2 (KAT2A) acetyltransferase inhibition | Q92830 | GCN5L2 HAT assay, ThioGlo1 CoA-SH fluorescence | Potency, µM (top dose mostly 58.9 µM), most hits filed as inhibitors | 0.21% of 390,000 active | AID 504327
#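 Preincubate 20nM GCN5L2 with compound 15 min, RT → add 50uM ThioGlo1 + 75uM H3(1-25) + 70uM acetyl-CoA → read fluorescence 0 and 20 min. Primary qHTS; fluorescent artifacts likely.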
# DT40 TDP1 CPT – growth inhibition of DT40 Tdp1-/-;hTDP1 cells with camptothecin (screen for TDP1 inhibitors). 12% of 420,000 active. Potency, µM (top dose mostly 46.2 µM), usual class: inhibitors. chicken DT40 Tdp1-/-;hTDP1 cells + 20 nM CPT, ATP luminescence, 48 h; note: nearly all actives have a fitted effect of over 55% in size
#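 Chicken DT40 Tdp1-/- cells complemented with human TDP1, 400 cells/well, exposed to compounds plus 20 nM camptothecin for at least 48 h at 37 C; viability read as ATP content by CellTiter-Glo luminescence.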
# VDR inhibitor – vitamin D3 receptor (human) inhibition; P11473; AID 504847; Potency, µM, hits mostly inhibitors; 0.93% of 400,000 active; VDR-SRC2-3 peptide fluorescence polarization, 2 h
#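 Inhibition of the VDR/SRC2-3 peptide interaction is quantified by fluorescence polarization. Compounds (23 nl, pintool) incubate with the reagents for 2 hours at ambient room temperature.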
# PLK1 PBD inh – blocks phosphopeptide binding to human PLK1 polo-box domain. P53350. Plk1 PBD binding of FITC phosphopeptide, fluorescence polarization. Potency, µM, usual class: inhibitors. 2.8% of 360,000 active; note: series mostly up to about 57 µM; nearly all actives have a fitted effect of over 65% in size
# DT40 TDP1 no CPT – qHTS for Inhibitors of human tyrosyl-DNA phosphodiesterase 1 (TDP1): qHTS in cells in absence of CPT. DT40 Tdp1-/- hTDP1 cells, no CPT, ATP luminescence, 48 h. Potency, µM (titrated, usually from 46.2 µM), most hits filed as inhibitors. 15% of 420,000 active; note: nearly all actives have a fitted effect of over 55% in size
#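 Cells were dispensed at 400 per well, compounds added by pin tool, plates incubated ≥48 hr at 37 °C, then CellTiter-Glo added for 30 min at room temperature before luminescence reading. Line: DT40 Tdp1-/- complemented with hTDP1; camptothecin omitted.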
# Numbers stand for hits; i = inactive; ? = inconclusive; nt = not tested or not shown; ! = not confirmed by another sample; [ ] = remark or other dose. Calls come from the whole dose curve; as a rule, active = well fitted curve in the direction sought with a large enough effect; inconclusive = small, poorly fitted or top-dose-only effect, or another doubt; inactive = no such curve, though single readings can be large; an effect the other way counts as inactive or inconclusive.
SMILES,TDP1 block,GCN5L2 inh,DT40 TDP1 CPT,VDR inhibitor,PLK1 PBD inh,DT40 TDP1 no CPT
CCN(CC(=O)Nc1ccccc1C(F)(F)F)C(=O)c1ccc(NC(=O)c2cccs2)cc1,nt,nt,15µM,nt,i,21µM
COc1ccc(OC)c(S(=O)(=O)N2CCC(C(=O)N3CCCC3)CC2)c1,nt,i,i,i,i,i
O=C(CSc1nc2cc(C(=O)NC3CCCC3)ccc2c(=O)n1CC1CCCO1)c1cccc(Cl)c1 (centres undefined),i,i,21µM,i,nt,23µM
COc1ccc(C)cc1S(=O)(=O)n1cnc2ccccc21,nt,i,13µM,i,i,15µM
COCCNc1nc(Nc2ccc(Cl)cc2F)c2sccc2n1,nt,nt,13µM,nt,i,16µM
CCOC(=O)c1ccc(N2C(=O)c3n[nH]c(-c4ccco4)c3C2c2ccc(C(=O)OC)cc2)cc1 (centres undefined),i,i,26µM,i,nt,15µM
O=C(C1CCC(CNS(=O)(=O)c2ccc(Br)s2)CC1)N1CCN(c2ccc(F)cc2)CC1 (centres undefined),i,i,?,i,nt,4.1µM
CCc1nnc(SCC(=O)Nc2ccc(Cl)cc2F)c2cc3occc3n12,i,i,23µM,i,nt,15µM
O=C(O)C1CCC(Cn2c(SCc3cc(=O)n4cc(Cl)ccc4n3)nc3ccsc3c2=O)CC1 (centres undefined),i,i,?,i,i,?
N=C(N)c1ccc(/C=C/c2ccc(C(=N)N)cc2O)cc1,i,i,13µM!,i,i,?
Cc1cc(/C=C2/SC(=S)N(c3cccc(Cl)c3)C2=O)c(C)n1-c1cccnc1,nt,nt,2.59µM,i,i,2.06µM
CN(C)CCNc1nc2sc3c(c2c(=O)n1-c1ccccc1)CCCCC3,nt,i,i,i,i,?
O=C(O)c1cc(O)ccc1N=Nc1ccccc1,nt,i,?,i,i,16µM
Cc1cccc2sc(NS(C)(=O)=O)nc12,i,i,i,i,i,i
Cn1cnnc1SCC(=O)NNC(=O)c1ccc(Cl)cc1,i,i,i,?,i,i
Cc1ccc(CNC(=O)c2ccc(-c3nc(CS(=O)c4ccccc4)c(C)o3)cc2)cc1 (centres undefined),i,i,18.4µM,i,nt,8.2µM
O=C(NCC1CCCO1)c1ccc2c(c1)N(Cc1ccccc1)C(=O)CS2 (centres undefined),i,i,i,i,30µM,i
CN(C)C(=O)C(OC(=O)c1ccc2c(c1)CCCC2)c1ccccc1 (centres undefined),i,i,?,i,i,21µM
COc1ccc(/C=N/n2cnnc2)cc1COc1ccccn1,i,i,i,i,i,i
COC(=O)[C@@H]1CCCN1Cc1ccc2c(c1)CN(Cc1cccc(Cl)c1)CCO2,nt,nt,i[9.04 µM],nt,nt,i
O=C(O)Cn1cnc2c(OCc3ccccc3)ncnc21,i,i,i,i,i,i
Cc1ccc(Cn2c(=O)n(CCc3ccccc3)c(=O)c3sc4ccccc4c32)cc1,i,i,i,i,nt,i
Cc1ccc(CSc2cn(CC(=O)N3CCCCC3)c3ccccc23)cc1,i,i,?,i,nt,23µM
CC(=O)Nc1ccn(C2OC(C(COC(C)=O)NC(=O)C(COCc3ccccc3)NC(=O)OC(C)(C)C)C(OC(C)=O)C2OC(C)=O)c(=O)n1 (centres undefined),i,nt,nt,i,nt,nt
O=C(c1cccc(NS(=O)(=O)c2ccc(F)c(F)c2)c1)N1CCN(Cc2ccccc2)CC1,i,i,?,i,i,?
Cn1c(CCNC(=O)c2ccco2)nc2cc(NC(=O)c3ccco3)ccc21,i,i,?,i,i,i
Cc1ccc(NS(=O)(=O)c2ccc(C(=O)NCc3ccncc3)cc2)cc1,nt,i,?,i,i,?
CSc1ccc(CCNC(=O)c2sc3ncccc3c2-n2cccc2)cc1,i,i,16µM,i,nt,26µM
